Tests used:
Conditions in all cases: concentration: 1 μM, replicates: in singlicate; n = 1
CSNK2A2 = system: CSNK2A2
CTK = system: T1, CTK
T1 construct: gene MATK

DAPK1 = system: DAPK1
DAPK2 = system: DAPK2
DAPK3 = system: DAPK3
DCAMKL1 = system: T2, DCAMKL1
T2 construct: gene DCLK1

DCAMKL2 = system: T3, DCAMKL2
T3 construct: gene DCLK2

DCAMKL3 = system: T4, DCAMKL3
T4 construct: gene DCLK3

DDR1 = system: DDR1
DDR2 = system: DDR2
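Also: KINOMEscan kinase panel screen.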

Compound | %Inh (CSNK2A2) | %Inh (CTK) | %Inh (DAPK1) | %Inh (DAPK2) | %Inh (DAPK3) | %Inh (DCAMKL1) | %Inh (DCAMKL2) | %Inh (DCAMKL3) | %Inh (DDR1) | %Inh (DDR2)
O=C(Nc1n[nH]c2cc(-c3ccccc3F)ccc12)C1CC1 [SB-733371] | 0% | 3% | 0% | 0% | 0% | 16% | 0% | 0% | 0% | 6%
CCC(=O)c1c(-c2ccccc2)c2cc(Cl)ccc2c(=O)n1Cc1cc(S(C)(=O)=O)n(CC(N)=O)n1 | 4% | 0% | 0% | 0% | 6% | 24% | 2% | 0% | 0% | 0%
Cc1nc(N(C)[C@H]2CN(C(=O)CC#N)CC[C@H]2C)c2cc[nH]c2n1 | 6% | 19% | 0% | 13% | 0% | 6% | 0% | 63% | 28% | 2%
CCS(=O)c1ccc(-c2coc3ccc(-c4nnc(C)o4)cc23)cc1 (centres unmarked) | 31% | 0% | 14% | 0% | 0% | 36% | 0% | 0% | 0% | 16%
Cn1c(=O)c(F)c(Nc2ccc(I)cc2F)c2c(=O)n(OC[C@H](O)CO)cnc21 | 0% | 0% | 0% | 0% | 13% | 13% | 20% | 20% | 0% | 25%
C[C@@H]1CC[C@H](C(=O)NC2CCCCC2)CN1c1cc(-c2ccc3c(N)n[nH]c3c2)nc(N)n1 [GSK2291363] | 0% | 0% | 18% | 47% | 35% | 14% | 24% | 0% | 0% | 3%
COc1cc2ncn(-c3cc(OCc4ccncc4Br)c(C(N)=O)s3)c2cc1OC [GW854278] | 18% | 45% | 28% | 18% | 6% | 0% | 2% | 0% | 0% | 0%
COc1cc(Nc2ccnc3ccc(C(F)(F)F)cc23)cc(OC)c1OC [GW577382] | 62% | 8% | 0% | 4% | 26% | 5% | 0% | 2% | 0% | 23%
CN(C)c1cc(-c2ccc3c(N)n[nH]c3c2)nc(N)n1 [GSK2219329] | 11% | 0% | 0% | 0% | 0% | 9% | 0% | 0% | 0% | 0%
CCS(=O)(=O)c1ccc(OC)c(Nc2ncc(-c3ccc(F)cc3)o2)c1.Cl [GW591947] | 17% | 0% | 0% | 0% | 15% | 9% | 0% | 6% | 0% | 4%
COc1cc2ncn(-c3cc(OCc4ccncc4)c(C(N)=O)s3)c2cc1OC [GSK336313] | 29% | 0% | 8% | 0% | 10% | 4% | 0% | 55% | 0% | 0%
COc1cccc(C2=C(N(C)c3ccccc3)C(=O)NC2=O)c1 [SB-334865] | 3% | 0% | 6% | 0% | 14% | 18% | 0% | 16% | 0% | 22%
Nc1nc(-c2ccccc2F)c(-c2ccnc3ccccc23)s1 [GW560459] | 0% | 0% | 0% | 0% | 13% | 12% | 1% | 1% | 7% | 34%
CCCC(=O)Nc1n[nH]c2ncc(-c3cccc4ccccc34)cc12 [SB-642057] | 0% | 0% | 20% | 0% | 24% | 18% | 0% | 11% | 3% | 0%
Cc1ccc(Oc2ccc(Nc3ncnc4cc[nH]c34)cc2C)cn1 | 13% | 29% | 0% | 0% | 0% | 0% | 0% | 0% | 0% | 0%
CCC(=O)c1c(-c2ccccc2)c2cc(Cl)ccc2c(=O)n1Cc1cc(S(C)(=O)=O)n(CC(F)F)n1 | 0% | 0% | 0% | 0% | 0% | 19% | 0% | 1% | 18% | 10%
COC(=O)c1c(-c2ccccc2)c2cc(Br)ccc2c(=O)n1Cc1ccc(NC(=O)CCC(=O)O)cc1 | 19% | 6% | 0% | 0% | 0% | 16% | 0% | 0% | 2% | 22%
COc1cc2nccc(Nc3cccc(Oc4ccccc4)c3)c2cc1OC.Cl [GW284543] | 4% | 10% | 0% | 0% | 0% | 11% | 0% | 23% | 17% | 9%

Compound | %Inh (CSNK2A2) | %Inh (CTK) | %Inh (DAPK1) | %Inh (DAPK2) | %Inh (DAPK3) | %Inh (DCAMKL1) | %Inh (DCAMKL2) | %Inh (DCAMKL3) | %Inh (DDR1) | %Inh (DDR2)
Fc1cccc(CSc2nnc(-c3ccc4c(c3)CCO4)o2)c1 | 33% | 11% | 3% | 0% | 0% | 20% | 0% | 0% | 0% | 16%
CCC(=O)c1c(-c2ccccc2)c2cc(Cl)ccc2c(=O)n1Cc1ccc(C(=O)O)cc1 | 0% | 0% | 13% | 0% | 0% | 8% | 0% | 0% | 24% | 34%
Nc1nccc2scc(-c3ccc4c(c3)CCN4C(=O)Cc3ccccc3)c12 [GSK2576924] | 13% | 0% | 12% | 3% | 21% | 16% | 0% | 27% | 43% | 3%
COc1ccc(-n2cnc3c(N)ncnc32)cc1 [SKF-97236] | 3% | 3% | 13% | 1% | 0% | 13% | 0% | 9% | 10% | 0%
CCn1c(-c2ccoc2)nc2cnccc21 [SB-733887] | 13% | 0% | 0% | 0% | 14% | 34% | 0% | 0% | 27% | 14%
Cc1cccc(-c2cc(-c3c[nH]nc3-c3ccccn3)ccn2)c1 [GW679395] | 8% | 0% | 6% | 0% | 16% | 14% | 0% | 13% | 36% | 8%
Cl.NS(=O)(=O)c1cccc(Nc2cc(-c3ccc(F)cc3)n[nH]2)c1 [GW824645] | 20% | 19% | 0% | 0% | 0% | 15% | 44% | 0% | 0% | 45%
Nc1ncnc2c1ncn2-c1cccc2ccccc12 [SKF-97184] | 0% | 0% | 0% | 0% | 0% | 0% | 13% | 15% | 0% | 59%
COc1cc2ncn(-c3cc(OCc4ccc(S(C)(=O)=O)cc4)c(C(N)=O)s3)c2cc1OC [GW869979] | 0% | 15% | 0% | 0% | 9% | 1% | 19% | 0% | 20% | 2%
COc1ccc(CNC(=O)NC2CCN(c3ccnc(Nc4ccc(F)cc4)n3)C2)cc1 (centres unmarked) [GSK1379706] | 12% | 0% | 0% | 14% | 30% | 14% | 60% | 2% | 8% | 63%
Cc1cc(Nc2nc(-c3cccc(C)n3)nc3ccccc23)ccn1 [GW872411] | 5% | 18% | 0% | 0% | 1% | 26% | 0% | 0% | 0% | 0%
CCC(=O)c1c(-c2ccccc2)c2cc(Cl)ccc2c(=O)n1Cc1cc(C(=O)NC2CC2)n(C)n1 | 3% | 17% | 14% | 0% | 0% | 12% | 0% | 0% | 26% | 29%
Nc1n[nH]c2nnc(-c3ccccc3)c(-c3ccccc3)c12 [GW554060] | 0% | 0% | 0% | 0% | 19% | 1% | 0% | 0% | 28% | 22%
CC(C)(C)c1ccc(C(=O)Nc2cn3cc(-c4ccccc4)ccc3n2)cc1 | 75% | 0% | 9% | 0% | 0% | 33% | 0% | 21% | 4% | 28%
COc1ccc(-c2cc3c(C)nc(N)nc3n([C@H]3CC[C@H](OCCO)CC3)c2=O)cn1 | 11% | 2% | 11% | 0% | 0% | 0% | 0% | 0% | 0% | 0%
COc1ccc(Nc2nccc(N3CCC(NS(=O)(=O)c4ccc(NC(C)=O)cc4)C3)n2)cc1 (centres unmarked) [GSK1379729] | 18% | 0% | 0% | 0% | 6% | 10% | 0% | 53% | 13% | 26%
O=C(NCCNc1ccnc(Nc2ccc(F)cc2)n1)Nc1ccc2c(c1)OCO2 [GSK1379882] | 16% | 0% | 19% | 8% | 26% | 0% | 0% | 0% | 0% | 18%

Source: PMC5540273 (PLoS ONE, 2017)
